# Bioassay records as filed in PubChem BioAssay.
# RGS8-Gao = regulators of human RGS8-Galphao interaction; 220,000 compounds, 0.34% hits; response (percent of control binding), % at 10 µM; multiplexed bead flow cytometry, RGS8-Galphao binding; actives lie on both sides; in the data active = response below about 60% or above about 140%; inactive = in between;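 note: Galphao activated as the GDP aluminium fluoride complex binding bead-coupled RGS8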
# Target sequence (P09471 whole entry, looked up): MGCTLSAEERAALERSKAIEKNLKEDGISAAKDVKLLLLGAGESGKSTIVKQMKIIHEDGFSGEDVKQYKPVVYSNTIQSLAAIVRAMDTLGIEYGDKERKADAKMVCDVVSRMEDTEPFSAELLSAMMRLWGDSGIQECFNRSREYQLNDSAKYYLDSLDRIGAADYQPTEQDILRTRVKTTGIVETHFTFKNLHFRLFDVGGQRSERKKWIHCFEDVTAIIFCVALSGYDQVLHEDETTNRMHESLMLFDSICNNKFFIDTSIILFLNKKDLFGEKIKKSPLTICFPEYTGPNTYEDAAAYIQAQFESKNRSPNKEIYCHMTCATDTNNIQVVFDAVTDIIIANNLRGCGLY
# RGS4-Gao reg = modulates binding of RGS4 to human Galphao. Multiplexed bead flow cytometry; actives lie on both sides. binding response (% of control), % at 10 µM. 220,000 compounds, 0.33% hits. AID 1415; in the data active = binding response below about 49% or above about 150%; inactive = in between;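 note: fluorescent Galphao activated with aluminum fluoride binding bead-coupled RGS4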
# RGS16-Gao = regulators of human RGS16-Galphao interaction; O15492+P09471; bead-based flow cytometry RGS16-Galphao binding, fluorescence; actives lie on both sides; binding response (% of control), % at 10 µM; 220,000 compounds, 0.38% hits;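 note: Galphao activated by GDP with aluminum fluoride before binding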
# RGS7-Gao reg = regulators of human RGS7-Galphao interaction. Multiplexed bead flow cytometry, RGS7-Galphao binding; actives lie on both sides. binding response (% of control), % at 10 µM. 220,000 compounds, 0.35% hits; in the data active = binding response below about 49% or above about 150%; inconclusive = no clear call, values can overlap the other calls; inactive = in between;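 note: fluorescent Galphao held in activated GDP-AlF4 state binding bead-coupled RGS7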
# Avidin bead fluor = compound fluoresces at 488/530 nm on avidin beads; compound fluorescence 488/530 nm, flow cytometry; active compounds read high; fluorescence (KMESF) at 10 µM; 220,000 compounds, 0.38% hits; in the data active = fluorescence above about 47
# GSH bead fluor = compound fluoresces at 488/530 nm on GSH beads; GSH beads flow cytometry, compound fluorescence 488/530 nm; active compounds read high; fluorescence (KMESF) at 10 µM; 190,000 compounds, 0.25% hits; AID 1776; in the data active = fluorescence above about 89;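 note: glutathione beads carrying GST-tagged Bcl family fusion proteins plus one bare bead set; values are compound well signal with DMSO vehicle wells as background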
# RGS-Gao = modulates binding between human RGS4 and Galphao. shares compounds with RGS16-Gao. multiplexed bead flow cytometry, RGS–Galpha-o binding. RGS4–Galpha-o binding response, % at 10 µM. 1,600 compounds, 99% hits. AID 1504;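 note: fluorescently labeled Galpha-o bound to GDP with aluminium fluoride binding biotinylated RGS beads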
# Biotin-avidin = biotin-avidin bead binding disruption counter-screen. streptavidin beads, fluorescein-biotin binding, flow cytometry. AID 1783. 1,700 tested, under 10 active. inhibition, % at 10 µM. shares compounds with RGS16-Gao;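 active = inhibition above 50%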;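 note: median green fluorescence of gated singlet beads compared with DMSO control wells; 0% = DMSO wells and 100% = complete loss of bead fluorescence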
# RGS8-Gao single = confirmation of regulators of human RGS8-Galphao interaction; shares compounds with RGS16-Gao; bead-based flow cytometry RGS8-Galphao binding, fluorescence; actives lie on both sides; binding response (% of control), % at 10 µM; 1,700 compounds, 3% hits; AID 1836; in the data active = binding response below about 72% or above about 130%; inactive = in between;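 note: Galphao activated as GDP AlF4 complex before binding bead RGS8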
# RGS7-Gao confirm = RGS7-Galphao interaction regulation, single point confirmation; AID 1837; shares compounds with RGS16-Gao; response (percent of control binding), % at 10 µM; 1,700 compounds, 7.8% hits; bead-based flow cytometry RGS7-Galphao binding; actives lie on both sides; in the data active = response below about 75% or above about 130%; inactive = in between;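 note: fluorescent Galphao activated with GDP and aluminum fluoride binding bead-coupled RGS7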
# RGS16-Gao conf = RGS16-Galphao interaction regulation, single point confirmation. shares compounds with RGS16-Gao. bead-based flow cytometry, RGS16-Galphao binding; actives lie on both sides. response (% of control binding), % at 10 µM. 1,700 compounds, 4% hits. AID 1838; in the data active = response below about 74% or above about 130%; inactive = in between;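 note: Galphao activated as the GDP aluminium fluoride complex binding bead-coupled RGS16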
# RGS4-Gao confirm = RGS4-Galphao interaction regulation, single point confirmation; binding response (% of control), % at 10 µM; RGS4-Galphao binding, multiplexed bead flow cytometry; actives lie on both sides; AID 1840; 1,700 compounds, 4% hits; shares compounds with RGS16-Gao; in the data active = binding response below about 74% or above about 130%; inactive = in between
# RGS19-Gao single = confirmation of regulators of human RGS19-Galphao interaction. shares compounds with RGS16-Gao. bead-based flow cytometry RGS19-Galphao binding; actives lie on both sides. response (percent of control binding), % at 10 µM. 1,700 compounds, 5% hits. AID 1841; in the data active = response below about 50% or above about 160%; inactive = in between;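 note: 100% = no compound control and 0% = blank background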
# Target sequence (P09471 whole entry, looked up): as above
# Target sequence (P49795 whole entry, looked up): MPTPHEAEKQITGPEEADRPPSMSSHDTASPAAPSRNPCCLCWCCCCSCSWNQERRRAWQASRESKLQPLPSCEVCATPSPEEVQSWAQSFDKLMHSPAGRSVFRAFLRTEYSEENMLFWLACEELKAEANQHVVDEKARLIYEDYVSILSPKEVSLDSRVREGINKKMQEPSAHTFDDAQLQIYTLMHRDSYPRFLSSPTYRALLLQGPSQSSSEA
# * hit, by the source's call; i = inactive; ? = inconclusive; . = not tested or not shown; [ ] = dose if it differs, or a comment. Hits are enriched below; roughly 1.2% of the tested compounds scored in any of these assays. Unless noted, the rule behind the calls is not given here.
SMILES,RGS8-Gao,RGS4-Gao reg,RGS16-Gao,RGS7-Gao reg,Avidin bead fluor,GSH bead fluor,Biotin-avidin,RGS8-Gao single,RGS7-Gao confirm,RGS16-Gao conf,RGS4-Gao confirm,RGS19-Gao single,others
CC1CCN(C(=O)c2ccc(N3C(=O)C4CCC(C)CC4C3=O)cc2)CC1 (stereo not drawn),66.9,32.0*,45.4,?,1,.,-0.2,101.1,106.3,102.1,102.3,96.5,
COc1ccc(Nc2nnc(SC(C(=O)Nc3cc(C)ccc3C)c3ccccc3)s2)cc1 (stereo not drawn),103.7,101.5,101.6,104.2,12,16,.,.,.,.,.,.,
Cc1nn(CCCC(=O)N2CCN(c3ccc(F)cc3)CC2)c(C)c1[N+](=O)[O-],17.8*,25.4*,14.6*,19.3*,3,15,-0.1,102.8,94.7,99.6,99.4,81.2,
CC(CN1CCCCC1)C(=O)NNC(=O)C12CC3CC(CC(C3)C1)C2 (stereo not drawn),102.0,103.2,102.7,104.8,24,21,.,.,.,.,.,.,
O=C(CCN1CCC(c2ccc(Cl)s2)=N1)c1ccc(Cl)s1,100.0,98.2,101.8,?,3,.,.,.,.,.,.,.,
c1ccc(-c2csc(Nc3ccc4c(c3)OCCO4)n2)cc1,55.3*,90.9,92.2,50.0*,4,11,1.2,107.2,109.3,106.3,103.9,115.0,RGS-Gao=90.9*
O=[N+]([O-])c1cccc(/C=C/C=N/Nc2nc(N3CCCCC3)nc(N3CCCCC3)n2)c1,104.2,102.7,101.0,98.2,3,11,.,.,.,.,.,.,
O=C(Nc1ccc2[nH]c(=O)[nH]c2c1)c1c(F)c(F)c(F)c(F)c1F,101.2,98.1,101.2,101.0,14,71,.,.,.,.,.,.,
COc1ccc(S(=O)(=O)N(CC(=O)N2CCOCC2)Cc2ccccc2)cc1,98.0,119.4,119.0,217.0*[activator],230*,10,1.4,98.0,99.1,96.8,97.8,100.8,RGS-Gao=119.4*
Cn1c(=O)c2c(ncn2Cc2nnc(N)s2)n(C)c1=O,104.8,104.3,104.1,100.9,13,27,.,.,.,.,.,.,
COc1ccc(CNC(=O)CN(CC2CCCO2)C(=O)CNS(=O)(=O)c2ccccc2)cc1 (stereo not drawn),85.8,128.6,121.7,208.6*[activator],171*,4,1.6,102.2,99.8,100.3,101.2,85.6,RGS-Gao=128.6*
Cc1nc2c(C#N)cnn2c2c1CCN2CC1CCCO1 (stereo not drawn),101.8,99.9,104.0,?,11,15,.,.,.,.,.,.,
CCN(CC)S(=O)(=O)c1ccc(OC)c(NC(=O)CSc2cc(C)ccc2C)c1,100.9,95.8,91.1,104.0,11,6,.,.,.,.,.,.,
CC(C)COc1ncnc2c1sc1nc3c(cc12)COC(C)(C)C3,129.6,223.6*[activator],206.3*[activator],?,75*,.,-1.3,101.6,99.7,101.1,100.3,91.6,
Cc1ccc(/C=C(\C#N)C(=O)Nc2ccccn2)o1,100.1,102.3,101.4,?,8,18,.,.,.,.,.,.,
COc1ccc(-n2c(C)c([N+](=O)[O-])c3ccc(O)c(CN4CCCCC4)c32)cc1,91.5,25.0*,-307.0,78.9,8,10,-0.4,100.7,108.3,100.3,103.4,83.6,
O=C1C2C3c4ccccc4C(c4ccccc43)C2C(=O)N1c1cccnc1 (stereo not drawn),72.6,88.0,24.4*,85.5,7,11,0.2,99.9,101.8,102.3,102.4,97.1,RGS-Gao=88.0*
COC(=O)CC/C(O)=C1\C(=O)CC(C)(C)CC1=NCc1nc2ccccc2[nH]1,99.3,98.3,96.9,96.2,6,8,.,.,.,.,.,.,
Cc1cc2cc3c(cc2nc1SCC(=O)Nc1nc(C)c(C)s1)OCO3,107.7,164.5*[activator],213.3,121.0,10,59,i,101.0,109.5,105.3,102.8,133.9,
CS(=O)(=O)c1nc2ccccc2n1Cc1ccccc1,.,.,.,.,.,13,-0.1,99.8,103.1,99.2,104.3,107.7,
Cc1nn(C(=O)N2CCCCC2)c(C)c1CN1C(=O)c2ccccc2C1=O,.,.,.,.,.,12,0.2,102.5,104.7,102.6,102.7,66.3,
C=CCc1cccc(/C=N/NC(=O)c2ccccc2Br)c1O,31.3*,33.6*,23.5*,24.6*,2,15,-1.2,100.6,95.2,96.8,99.8,82.2,
COc1ccc(CSc2nnc(SCc3ccc([N+](=O)[O-])cc3)s2)cc1,101.8,100.3,101.9,98.3,6,26,.,.,.,.,.,.,
S=C1NCCOCCNC(=S)NCCOCCOCCN1,97.9,93.2,99.0,91.9,9,8,.,.,.,.,.,.,
CCOC(=O)COc1nc(-c2ccccc2)cc(-c2ccco2)c1C#N,101.1,105.5,100.8,?,26,.,.,.,.,.,.,.,
SMILES,RGS8-Gao,RGS4-Gao reg,RGS16-Gao,RGS7-Gao reg,Avidin bead fluor,GSH bead fluor,Biotin-avidin,RGS8-Gao single,RGS7-Gao confirm,RGS16-Gao conf,RGS4-Gao confirm,RGS19-Gao single,others
CCCCCC(=O)N/N=C(\C)c1ccc(NC(=O)c2ccco2)cc1,106.6,112.5,113.3,110.2,17,38,.,.,.,.,.,.,
COc1ccc(NC(=O)Cn2c(=O)n(-c3ccccc3)c(=O)c3oc4ccccc4c32)c(OC)c1,126.0,106.1,232.5*[activator],108.5,15,4,1.4,94.2,87.0,89.8,89.4,95.7,RGS-Gao=106.1*
C=CCN(C(=O)Nc1ccc(F)cc1)C1CC(=O)N(c2ccc(OC)cc2)C1=O (stereo not drawn),158.5*[activator],133.6,349.6,125.3,6,8,0.4,98.1,102.9,101.4,105.3,104.1,RGS-Gao=133.6*
COC(=O)CNC(=O)COC(=O)c1cc(Cl)cc(Cl)c1N,98.4,99.6,99.8,101.9,31,22,.,.,.,.,.,.,
CCOc1ccc(NC(=O)CC)cc1,104.7,105.6,106.6,?,10,21,.,.,.,.,.,.,
CCN1CCN(C(=S)c2ccc(OCC(=O)N3CCOCC3)cc2)CC1,17.1*,8.1*,5.2*,8.8*,-2,20,0.1,107.5,100.1,109.6,102.4,131.7,
O=C1c2ccccc2C(=O)N1CCCCN(C(=O)c1ccc([N+](=O)[O-])cc1)c1ccc(Cl)cc1,97.8,92.7,91.9,94.0,11,25,.,.,.,.,.,.,
